Bioassay records (PubChem BioAssay)
TEAD-YAP block: TEAD-YAP interaction inhibition, primary screen, TEAD-YAP interaction inhibitor project, luminescence, HEK-TIYL cells; TEAD-Gal4/YAP UAS-luciferase luminescence; inhibition, % at 9.12 µM; AID 1259422, 2018; 640,000 compounds, 1.4% hits; in the data active means inhibition above about 32%;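 further: 0% = median of test compound wells and 100% = reference inhibitor wells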
GPR151 ag: activators of human GPR151, primary screen, cell-based, PathHunter beta-arrestin, luminescence; G-protein coupled receptor 151 (Homo sapiens), Q8TDV0; 650,000 compounds, 1% hits; PathHunter beta-arrestin GPR151 cells; AID 1508602, 2020; activation, % at 11.2 µM; in the data active means activation above about 4.9%;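 further: 0% = median of compound wells and 100% = cells with positive control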
MITF primary: MITF inhibitors, primary screen, biochemical, AlphaScreen, human. Microphthalmia-associated transcription factor (Homo sapiens), O75030. 650,000 compounds, 0.91% hits. inhibition, % at 2.6 µM. AlphaScreen MITF homodimerization, bead proximity signal. AID 1259374, 2018; in the data active means inhibition above about 50%;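 further: 0% = vehicle wells with protein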
FBW7 activator: FBW7 E3 ligase activators, primary screen, biochemical, AlphaScreen, human; F-box/WD repeat-containing protein 7 (Homo sapiens), Q969H0; AlphaScreen FBW7–phospho-cyclin E peptide binding, activator screen; normalized activity (activation), % at 26.1 µM; 650,000 compounds, 0.13% hits; in the data active means normalized activity above about 1.9%;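 further: purified mutant Fbw7 with reduced substrate affinity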
Target sequence (Q969H0 whole entry, looked up): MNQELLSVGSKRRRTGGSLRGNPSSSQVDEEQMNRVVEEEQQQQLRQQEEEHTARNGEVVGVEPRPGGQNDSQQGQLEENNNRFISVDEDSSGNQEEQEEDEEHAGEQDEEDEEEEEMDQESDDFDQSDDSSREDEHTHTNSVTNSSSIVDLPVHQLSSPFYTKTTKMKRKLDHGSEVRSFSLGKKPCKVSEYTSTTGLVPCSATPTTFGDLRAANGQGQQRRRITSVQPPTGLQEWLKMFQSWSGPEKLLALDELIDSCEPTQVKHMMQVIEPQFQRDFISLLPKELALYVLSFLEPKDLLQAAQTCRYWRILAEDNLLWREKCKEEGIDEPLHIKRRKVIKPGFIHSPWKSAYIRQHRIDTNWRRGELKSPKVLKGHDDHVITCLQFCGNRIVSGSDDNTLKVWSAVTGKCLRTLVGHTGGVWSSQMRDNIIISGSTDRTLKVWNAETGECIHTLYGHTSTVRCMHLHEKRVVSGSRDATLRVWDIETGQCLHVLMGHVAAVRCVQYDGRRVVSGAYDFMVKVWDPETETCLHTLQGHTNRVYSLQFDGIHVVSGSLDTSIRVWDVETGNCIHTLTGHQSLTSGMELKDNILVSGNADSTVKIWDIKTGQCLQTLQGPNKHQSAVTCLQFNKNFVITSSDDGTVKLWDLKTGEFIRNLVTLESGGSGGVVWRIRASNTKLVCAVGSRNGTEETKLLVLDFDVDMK
* = called active by the depositor. Most compounds without a hit are left out; they make up all but 3.4% or so of the library.

Screening COc1ccccc1NS(=O)(=O)c1cc(C(=O)Nc2cccc(C)c2)ccc1C returned TEAD-YAP block 2.2, GPR151 ag -1.3, MITF primary -2.9 and FBW7 activator 0.1.
COc1ccc(Cl)cc1NC1=C(Cl)C(=O)N(c2ccc(C)cc2)C1=O was read as TEAD-YAP block 44.6*, GPR151 ag 1.2, MITF primary -5.2 and FBW7 activator 0.0.
Screening CCOc1ccccc1-c1noc(-c2ccco2)n1 returned TEAD-YAP block -15.4, GPR151 ag -0.2, MITF primary 7.4 and FBW7 activator 0.7.
Screening COc1ccc(C(=O)N2CCN(c3ccccc3C)CC2)cc1OC returned TEAD-YAP block 3.8, GPR151 ag 1.5, MITF primary 15.6 and FBW7 activator 0.1.
Screening COc1ccc(NCc2ccc(C(=O)O)o2)cc1 returned TEAD-YAP block -3.1, GPR151 ag -0.9, MITF primary 28.0 and FBW7 activator 0.0.
For Cc1c(O)c(CN(C)C)cc2c(=O)c(-c3ccon3)coc12 the results were TEAD-YAP block -5.6, GPR151 ag -1.6, MITF primary -2.5 and FBW7 activator 0.6.
For Cc1nc2c3ccccc3nc(SCC(=O)Nc3ccc(Br)cc3)n2n1 the results were TEAD-YAP block 4.0, GPR151 ag -0.5, MITF primary 5.2 and FBW7 activator -0.1.
`O=C(CCCl)Nc1ncc(Cc2ccccc2)s1` gave TEAD-YAP block -0.7, GPR151 ag 1.3, MITF primary 7.8 and FBW7 activator -0.3.
Cc1c(C(=O)N2CCCC2)oc2ccc(S(=O)(=O)N3CCC4(CC3)OCCO4)cc12 was read as TEAD-YAP block -4.7, GPR151 ag -0.2, MITF primary -0.2 and FBW7 activator -0.1.
Screening Cc1ccc(Cc2cnc(NC(=O)COc3ccccc3)s2)cc1 returned TEAD-YAP block 52.3*, GPR151 ag -0.4, MITF primary 13.8 and FBW7 activator 0.2.
Nc1ccc(Oc2cccc(Oc3ccc(N)cc3)c2)cc1 was read as TEAD-YAP block 51.9*, GPR151 ag 0.3, MITF primary 6.3 and FBW7 activator 0.2.
COc1ccc(-c2nnc(NC(=O)c3ccc([N+](=O)[O-])c(Cl)c3)s2)cc1 was read as TEAD-YAP block 2.4, GPR151 ag -0.3, MITF primary 20.1 and FBW7 activator -0.1.
For O=C(CCNc1c(N2CCCC2)c(=O)c1=O)Nc1ccc(F)c(Cl)c1 the results were TEAD-YAP block 10.9, GPR151 ag 2.3, MITF primary -1.1 and FBW7 activator 0.0.
CCCN(CCC)S(=O)(=O)c1ccc(C(=O)Nc2nc3c(ccc4ccccc43)s2)cc1 was read as TEAD-YAP block 7.8, GPR151 ag -1.4, MITF primary -4.1 and FBW7 activator -0.1.
For O=c1c(Cl)c(Cl)cnn1-c1ccc(Cl)c(C(F)(F)F)c1 the results were TEAD-YAP block 85.7*, GPR151 ag 2.3, MITF primary 3.8 and FBW7 activator 0.1.
Screening Cc1cccc(CSC2=NCCN2S(=O)(=O)c2ccccc2)c1 returned TEAD-YAP block -1.3, GPR151 ag 1.5, MITF primary -5.9 and FBW7 activator -0.1.
For Cc1[nH]n(-c2ccccc2)c(=O)c1C(=O)c1cccc(Br)c1 the results were TEAD-YAP block 59.2*, GPR151 ag 1.3, MITF primary 12.0 and FBW7 activator 0.1.
CCS(=O)(=O)N1CCN(Cc2cc(OC)c(O)c(OC)c2)CC1 was read as TEAD-YAP block 9.1, GPR151 ag 1.3, MITF primary 37.3 and FBW7 activator 0.0.
CCOc1ccccc1-c1cc(C(=O)N/N=C(\C)c2cccs2)[nH]n1 was read as TEAD-YAP block 48.7*, GPR151 ag -0.4, MITF primary 11.1 and FBW7 activator 0.0.
`Cc1ccc(Cl)cc1NS(=O)(=O)c1ccc2c3c(cccc13)C(=O)N2` gave TEAD-YAP block 3.8, GPR151 ag 3.2, MITF primary -7.1 and FBW7 activator 0.0.
`O=C(CS(=O)(=O)Cc1ccccc1)Nc1ccccc1C(F)(F)F` gave TEAD-YAP block 0.3, GPR151 ag 1.6, MITF primary 12.7 and FBW7 activator 0.1.
CCn1c(C(=O)O)c(CC(=O)N2CCCC(C)C2)c2ccccc21 (stereo not drawn) was read as TEAD-YAP block 2.4, GPR151 ag -0.2, MITF primary 2.9 and FBW7 activator 1.0.
Clc1ccc(Cn2ncc3c2ncn2cnnc32)c(Cl)c1 was read as TEAD-YAP block -7.3, GPR151 ag 0.5, MITF primary -3.2 and FBW7 activator -0.1.
For O=C(CN1CCN(Cc2ccccc2Cl)CC1)N/N=C\c1c(O)ccc2ccccc12 the results were TEAD-YAP block 74.1*, GPR151 ag 1.9, MITF primary 24.4 and FBW7 activator 0.0.
CCN(CC)C(=O)CSc1nc2n[nH]c(C)c2c(=N)n1-c1ccc(Oc2ccccc2)cc1 was read as TEAD-YAP block 42.3*, GPR151 ag 0.6, MITF primary 9.9 and FBW7 activator 0.1.
For CN1C(=O)c2ccc(NC(=O)c3ccc(Br)o3)cc2C1=O the results were TEAD-YAP block -0.1, GPR151 ag 2.5, MITF primary 0.0 and FBW7 activator -0.1.
Cc1ccc(-n2[nH]c(=O)c(-c3ccccn3)c2C)cc1 was read as TEAD-YAP block 51.9*, GPR151 ag -5.1, MITF primary 6.8 and FBW7 activator -0.1.
Screening COc1cccc(N2CCN(C(=O)c3[nH]c(C)c(C(C)=O)c3C)CC2)c1 returned TEAD-YAP block 40.1*, GPR151 ag 1.9, MITF primary 1.6 and FBW7 activator -0.3.
For Cc1c(Cc2ccc3c(c2)OCO3)sc(NC(=O)CCc2ccccc2)c1C(N)=O the results were TEAD-YAP block 55.6*, GPR151 ag 2.2, MITF primary -12.1 and FBW7 activator -0.2.
O=C(NC1CCCCC1)C(c1ccncc1)N(C(=O)C(F)(F)F)C1CC1 (stereo not drawn) was read as TEAD-YAP block -3.8, GPR151 ag 0.7, MITF primary 11.0 and FBW7 activator -0.1.
COc1cc(/C=C2/N=C(c3ccc(Cl)cc3)OC2=O)cc(Br)c1OC(C)=O was read as TEAD-YAP block 1.6, GPR151 ag -0.5, MITF primary 8.5 and FBW7 activator 0.0.
For N/C(=N\OC(=O)c1sc2ccccc2c1Cl)c1ncon1 the results were TEAD-YAP block 40.0*, GPR151 ag -0.3, MITF primary 17.4 and FBW7 activator 1.2.
For CC(=O)NC1=NN(C(C)=O)C(C)S1 (stereo not drawn) the results were TEAD-YAP block -1.1, GPR151 ag 2.0, MITF primary -2.7 and FBW7 activator 0.1.
`COc1cc(Br)c(CN(C)CCN(C)C)cc1OC` gave TEAD-YAP block -3.2, GPR151 ag 1.3, MITF primary -15.7 and FBW7 activator -0.2.
Screening CCOc1ccc(NC(=O)CSc2nnc(CCc3ccccc3)n2C)cc1 returned TEAD-YAP block 3.4, GPR151 ag -1.2, MITF primary 5.6 and FBW7 activator 0.1.
